High-throughput results as filed in PubChem BioAssay.
Sampled rows, rich in hits. Any-hit rate of the full collection: about 2.3%.
LEDGF integ inh: blocks HIV-1 LEDGF/p75-dependent DNA integration; AID 743269; inhibition, % at 3.7 µM; 370,000 tested, 0.64% active; TR-FRET IN-LEDGF/p75 DNA integration, Eu/Cy5;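 active = inhibition above the screen-wide mean plus 3 SD, cut at about 13% in these data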;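 note: signal is the Cy5 over europium emission ratio at 671 and 618 nm; 0% = plate median of compound wells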
PLCg1 inh: PLC-gamma1 (human) inhibition, primary screen. 370,000 tested, 0.84% active. P19174. purified PLC-gamma1, fluorogenic substrate, fluorescence. inhibition, % at 12.2 µM. AID 720700
PLCb3 inh: PLC-beta3 (human) inhibition, primary screen; Purified PLC-beta3, fluorogenic substrate, fluorescence; inhibition, % at 12.2 µM; Q01970; 370,000 tested, 0.18% active; in the data active = inhibition above about 11%;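 note: 0% = median of compound wells on plate and 100% = full blocker control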
UHRF1 MBD2 ctr: human UHRF1 methylated DNA binding inhibitors; Q96T88; UHRF1 binding to methylated oligo, TR-FRET; inhibition, % at 4.4 µM; 370,000 tested, 0.75% active; AID 687016; in the data active = inhibition above about 21%;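 note: UHRF1 SRA domain binding a hemimethylated CpG hairpin DNA probe; 0% = median of test compound wells and 100% = reference inhibitor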
Target sequence (Q96T88 whole entry, looked up, the tested form may be a part): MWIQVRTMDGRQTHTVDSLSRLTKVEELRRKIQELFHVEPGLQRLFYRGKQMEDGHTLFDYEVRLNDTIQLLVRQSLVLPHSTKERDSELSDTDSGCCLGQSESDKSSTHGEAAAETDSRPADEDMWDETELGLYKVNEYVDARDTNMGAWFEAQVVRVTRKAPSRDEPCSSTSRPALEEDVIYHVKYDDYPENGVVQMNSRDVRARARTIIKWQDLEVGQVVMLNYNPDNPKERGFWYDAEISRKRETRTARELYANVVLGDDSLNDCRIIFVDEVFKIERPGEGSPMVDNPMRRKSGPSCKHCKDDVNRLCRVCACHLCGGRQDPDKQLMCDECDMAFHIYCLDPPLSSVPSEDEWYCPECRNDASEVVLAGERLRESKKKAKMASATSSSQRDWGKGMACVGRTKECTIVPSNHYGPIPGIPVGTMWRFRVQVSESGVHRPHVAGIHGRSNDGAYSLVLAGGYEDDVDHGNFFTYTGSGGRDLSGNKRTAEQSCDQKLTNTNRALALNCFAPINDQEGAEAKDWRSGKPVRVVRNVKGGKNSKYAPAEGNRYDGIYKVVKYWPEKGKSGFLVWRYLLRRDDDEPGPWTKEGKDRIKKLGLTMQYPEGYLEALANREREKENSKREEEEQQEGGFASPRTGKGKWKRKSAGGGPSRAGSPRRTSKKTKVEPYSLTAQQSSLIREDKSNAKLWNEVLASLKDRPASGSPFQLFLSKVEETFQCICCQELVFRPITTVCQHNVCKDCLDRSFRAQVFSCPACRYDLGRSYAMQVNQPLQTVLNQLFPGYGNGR
MBD2 inh: inhibitors of human MBD2 binding to methylated oligonucleotide; Q9UBB5; TR-FRET; inhibition, % at 4.4 µM; 370,000 tested, 0.31% active; AID 686964; in the data active = inhibition above about 13%
PLCgamma1 ctr: PLC-gamma1 inhibition, counter-screen for PLC-beta3 hits; shares compounds with PLCg1 inh; purified PLC-gamma1, fluorogenic substrate, fluorescence; inhibition, % at 12.3 µM; 3,300 tested, 3.1% active; AID 743258
PLCbeta3 conf: human PLC-beta3 inhibition, confirmation; inhibition, % at 12.3 µM; AID 743261; 3,300 tested, 1% active; purified PLC-beta3, fluorogenic substrate fluorescence; shares compounds with PLCg1 inh; in the data active = inhibition above about 11%
* = called active by the depositor. Cut-off read from the data, not from the text of the source, unless noted: active = inhibition above about 9.5%; inactive = the rest.

How did O=C(O)COc1cccc(NC(=O)c2ccccc2)c1 do in these assays?
LEDGF integ inh: 2; PLCg1 inh: 1; PLCb3 inh: -1; UHRF1 MBD2 ctr: 1; MBD2 inh: -2

Results for CN(CCO)c1cccc2c1S(=O)(=O)N(Cc1cn(Cc3cccc(C(F)(F)F)c3)nn1)Cc1ccccc1O2 ?
LEDGF integ inh: -3; PLCg1 inh: -13; PLCb3 inh: -17; UHRF1 MBD2 ctr: 0; MBD2 inh: -1

What do the screens show for `CCOC(=O)c1c(C)[nH]c(C)c1C(=O)CSc1nc2ccccc2c(=O)n1-c1ccc(F)cc1`?
LEDGF integ inh: -1; PLCg1 inh: -1; PLCb3 inh: 0; UHRF1 MBD2 ctr: 0; MBD2 inh: 1

Results for COc1ccc(CN2C(=O)CCCC2(C)c2nnnn2-c2c(C)cccc2C)cc1OC (centres undefined) ?
LEDGF integ inh: 5; PLCg1 inh: -2; PLCb3 inh: 0; UHRF1 MBD2 ctr: 1; MBD2 inh: -5

Results for CC(C(=O)N(C)C1CCS(=O)(=O)C1)N1C(=O)/C(=C/c2ccc(F)cc2)SC1=S (centres undefined) ?
LEDGF integ inh: 4; PLCg1 inh: 3; PLCb3 inh: -11; UHRF1 MBD2 ctr: -1; MBD2 inh: -9

How did Cc1cnc(CN(C)C(=O)C2CCC(=O)N(CCc3ccccc3)C2)[nH]1 (centres undefined) do in these assays?
LEDGF integ inh: 6; PLCg1 inh: 4; PLCb3 inh: -2; UHRF1 MBD2 ctr: 1; MBD2 inh: -7

Results for Cc1ccc(C(=O)N[C@H](C(=O)OCc2nnc(-c3ccccc3)o2)C(C)C)cc1 ?
LEDGF integ inh: 0; PLCg1 inh: -1; PLCb3 inh: -6; UHRF1 MBD2 ctr: -4; MBD2 inh: -1

What do the screens show for `O=C1c2ccc3c4c(ccc(c24)C(=O)N1c1ccc2ccccc2c1)CC3`?
LEDGF integ inh: -2; PLCg1 inh: -6; PLCb3 inh: -4; UHRF1 MBD2 ctr: -1; MBD2 inh: -5

What do the screens show for `CN(CCC1CCOCC1)C(=O)C1CCC(=O)N(CCc2ccccc2)C1` (centres undefined)?
LEDGF integ inh: -1; PLCg1 inh: 9.7*; PLCb3 inh: 1; UHRF1 MBD2 ctr: 3; MBD2 inh: 0; PLCgamma1 ctr: 0; PLCbeta3 conf: -51

Results for C[C@@H]1CC=C[C@@H]2[C@H]1C(=O)N(Cc1ccccc1)[C@H]2c1cccc(Br)c1 ?
LEDGF integ inh: 4; PLCg1 inh: 12*; PLCb3 inh: 4; UHRF1 MBD2 ctr: -1; MBD2 inh: -8; PLCgamma1 ctr: 0; PLCbeta3 conf: 0

What do the screens show for `CN1C(=O)N(CC(=O)Nc2cccc(S(=O)(=O)N(C)c3ccccc3)c2)C(=O)C12CCCCC2`?
LEDGF integ inh: 0; PLCg1 inh: 14*; PLCb3 inh: 0; UHRF1 MBD2 ctr: 2; MBD2 inh: 2; PLCgamma1 ctr: -4; PLCbeta3 conf: -3

Results for Cc1nc(NC(=O)/C=C/c2ccco2)sc1C ?
LEDGF integ inh: 4; PLCg1 inh: -10; PLCb3 inh: -7; UHRF1 MBD2 ctr: -1; MBD2 inh: -6

How did N/C(=N\OC(=O)c1ccccc1Cl)c1ccncc1 do in these assays?
LEDGF integ inh: 7; PLCg1 inh: 10*; PLCb3 inh: -2; UHRF1 MBD2 ctr: 5; MBD2 inh: 1; PLCgamma1 ctr: -2; PLCbeta3 conf: -3

Results for CC1CCN(CC(CS(=O)(=O)c2ccc([N+](=O)[O-])cc2)N2CCC(C)CC2)CC1 (centres undefined) ?
LEDGF integ inh: 8; PLCg1 inh: 5; PLCb3 inh: 11*; UHRF1 MBD2 ctr: 1; MBD2 inh: -6; PLCgamma1 ctr: -6; PLCbeta3 conf: -4

Results for COc1ccccc1NC(=O)C(=N\O)/C(C)=N/O ?
LEDGF integ inh: 0; PLCg1 inh: 11*; PLCb3 inh: 4; UHRF1 MBD2 ctr: 20; MBD2 inh: 0; PLCgamma1 ctr: -6; PLCbeta3 conf: 0

Results for Cc1cc(C(=O)N/N=C/C=C/c2ccccc2)n[nH]1 ?
LEDGF integ inh: -3; PLCg1 inh: 3; PLCb3 inh: 2; UHRF1 MBD2 ctr: 1; MBD2 inh: 3

Results for COc1cc(CNCCc2ccc(S(N)(=O)=O)cc2)ccc1OCc1ccc(Cl)cc1 ?
LEDGF integ inh: 0; PLCg1 inh: 5; PLCb3 inh: 4; UHRF1 MBD2 ctr: -1; MBD2 inh: 3

Results for C=CC[C@H](CC(=O)N(CCO)Cc1ccccc1)C(=O)NC[C@H](OC(=O)[C@@H](CC=C)Cc1ccc(F)cc1)c1ccccc1 ?
LEDGF integ inh: 3; PLCg1 inh: 4; PLCb3 inh: 0; UHRF1 MBD2 ctr: 2; MBD2 inh: -1

Results for CCOc1ccccc1N/C=C(\C#N)c1nc2ccccc2n1C ?
LEDGF integ inh: 8; PLCg1 inh: 9.6*; PLCb3 inh: 3; UHRF1 MBD2 ctr: 14; MBD2 inh: 4; PLCgamma1 ctr: -5; PLCbeta3 conf: -8

How did CCC(=O)c1ccccc1OCCN1C(=O)NC(C)(C)C1=O do in these assays?
LEDGF integ inh: -1; PLCg1 inh: 0; PLCb3 inh: 2; UHRF1 MBD2 ctr: 7; MBD2 inh: -2

How did Cc1cc(C(=O)NCC2CCCCC2)ccc1[N+](=O)[O-] do in these assays?
LEDGF integ inh: 7; PLCg1 inh: 11*; PLCb3 inh: 1; UHRF1 MBD2 ctr: 1; MBD2 inh: -1; PLCgamma1 ctr: -6; PLCbeta3 conf: -1

Results for C#CCOCCOCCOCCNc1nc(N2CCN(C(=O)Cn3cc(CCCN=C(N)N)nn3)CC2)nc(N2CCN(C(=O)[C@H](Cc3ccc(O)cc3)n3cc(CCO)nn3)CC2)n1 ?
LEDGF integ inh: 1; PLCg1 inh: 3; PLCb3 inh: 4; UHRF1 MBD2 ctr: 10; MBD2 inh: 5

What do the screens show for `O=C(N/C(=C\c1ccccc1)C(=O)N1CCCCCC1)c1ccccc1`?
LEDGF integ inh: -6; PLCg1 inh: 9.6*; PLCb3 inh: 0; UHRF1 MBD2 ctr: 7; MBD2 inh: 1; PLCgamma1 ctr: -3; PLCbeta3 conf: -1

What do the screens show for `O=C(NCCOCC(F)(F)C(F)F)c1cc(F)c(F)cc1Cl`?
LEDGF integ inh: 6; PLCg1 inh: 15*; PLCb3 inh: 2; UHRF1 MBD2 ctr: 3; MBD2 inh: -4; PLCgamma1 ctr: -3; PLCbeta3 conf: -5

Results for Cc1ccc(NC(=S)N(N)CCO)cc1 ?
LEDGF integ inh: 3; PLCg1 inh: 12*; PLCb3 inh: 5; UHRF1 MBD2 ctr: 3; MBD2 inh: -4; PLCgamma1 ctr: 0; PLCbeta3 conf: -1

What do the screens show for `N#Cc1ccc(S(=O)(=O)N2CCN(CC(=O)Nc3ccccc3C(=O)NC3CC3)CC2)cc1`?
LEDGF integ inh: -6; PLCg1 inh: 9.7*; PLCb3 inh: 2; UHRF1 MBD2 ctr: 3; MBD2 inh: 7; PLCgamma1 ctr: 7; PLCbeta3 conf: 3

What do the screens show for `CCC(CO)Oc1cc(NCc2ccccc2)c2ncn(C(C)C)c2c1` (centres undefined)?
LEDGF integ inh: 1; PLCg1 inh: -38; PLCb3 inh: -51; UHRF1 MBD2 ctr: -3; MBD2 inh: -7
